Bioassay records as filed in PubChem BioAssay.
A selection: hits, their analogues and other compounds. The true share with any hit is near 1.7%.
Vif imaging = inhibitors of HIV Vif | 340,000 tested, 0.35% active | HEK293T cells, Vif self-association by quenched fluorescence, imaging, 24 h | inhibition, % at 7.49 µM | AID 602346; in the data active = inhibition above about 50%, passing the limit was not always enough
F508del corr = correctors of CFTR F508del function in bronchial epithelial cells. CFBE cells, YFP halide quenching; stimulated with forskolin plus potentiator P3; % fluorescence drop versus neutral controls. activity (quench increase), % at 7.58 µM. 350,000 tested, 0.36% active;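 active = mean added fluorescence quench of at least 8% versus neutral control, with both replicates also reaching 8%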;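 note: cells transiently co-express mutant CFTR-F508del with the halide-sensitive YFP; corrector assay measuring rescue of mutant channel to the surface after 24 h compound exposure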
FGF22 binding = FGF22 (human) thermal shift binding. recombinant FGF22 thermal shift, SYPRO orange fluorescence; percent of sucrose octasulfate shift, DMSO zero. activity (Tm shift, normalised), % at 9.99 µM. AID 651658. 340,000 tested, 1.5% active. Q9HCT0;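 active = mean Tm shift, scaled 0 neutral to 100 positive control, at about 1.3% or above, every replicate too, limit read from the data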
Target sequence (Q9HCT0 whole entry, looked up): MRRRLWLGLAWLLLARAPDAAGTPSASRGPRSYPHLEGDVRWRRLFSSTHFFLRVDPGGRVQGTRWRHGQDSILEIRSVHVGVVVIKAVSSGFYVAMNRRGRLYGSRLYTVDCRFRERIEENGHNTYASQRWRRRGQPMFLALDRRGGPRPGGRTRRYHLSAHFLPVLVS
* = called active by the depositor; ? = inconclusive; / = no result given.

SMILES	Vif imaging	F508del corr	FGF22 binding
Cc1nn(-c2ccccn2)c2c1C(=O)CC(C)(C)C2N=[N+]=[N-] (configuration not stated)	-1	-5	43*
CC(C)c1ccc(CC(NC(=O)c2ccccc2)C(=O)NCC(=O)O)cc1 (configuration not stated)	-4	-3	43*
CCCCNC(=O)C(=O)Nc1ccc2c(c1)N(S(=O)(=O)c1cccs1)CCC2	0	11*	0
O=C(C[C@@H]1CC[C@H](NS(=O)(=O)c2ccccc2)[C@@H](CO)O1)NCc1ccccc1F	/	0	0
C[C@@H]1CN([C@@H](C)CO)C(=O)c2cc(NC(=O)c3ccccc3)ccc2O[C@@H](C)CCCCO[C@H]1CN(C)S(=O)(=O)c1cn(C)cn1	/	-2	/
Cc1ccc2c(CN3CCN(Cc4ccccc4)CC3)cc(=O)oc2c1C	-15	1	0
CSc1ncccc1C(=O)OCC(=O)NC(N)=O	2	/	/
CCC(=O)N1CC2(C1)CN(C(=O)Nc1ccccc1F)[C@@H](CO)c1c2c2ccc(OC)cc2n1C	/	-2	0
CC(C)NC(=O)N(C)C[C@@H]1Oc2ccc(NC(=O)C3CC3)cc2CC(=O)N([C@H](C)CO)C[C@@H]1C	/	-1	/
CC(=O)Nc1ccc2c3c(cccc13)C(=O)N(c1ccccc1)C2=O	1	2	0
COc1cccc(C(=O)Nc2ccc3c(c2)C(=O)N(C)[C@H]2CC[C@@H](CC(=O)NCCCN4CCOCC4)O[C@@H]2CO3)c1	/	/	0
CCCNC(=O)N1CC2(CN(S(=O)(=O)c3ccccc3)C2)c2c(n(C)c3cc(OC)ccc23)[C@H]1CO	/	5	0
CCOc1ccccc1N1C(=O)CC(Sc2n[nH]c(-c3ccccc3)n2)C1=O (configuration not stated)	-13	1	44*
COc1ccc(S(=O)(=O)Nc2c(F)cccc2F)cc1	-1	-2	0
N/C(=N\OC(=O)c1cccc2ccccc12)c1ccc(Br)cc1	/	0	44*
CO[C@H]1CN(C)C(=O)c2ccc(NS(=O)(=O)c3ccc(Cl)cc3)cc2OC[C@H](C)NC[C@@H]1C	/	3	0
Cc1ccc(-c2ccc3c(c2)O[C@H](CN(C)C(=O)Nc2ccccc2)[C@H](C)CN([C@@H](C)CO)S3(=O)=O)cc1	/	2	1
Cc1ccc(S(=O)(=O)Nc2ccc3c(c2)CC(=O)N([C@@H](C)CO)C[C@H](C)[C@@H](CN(C)S(=O)(=O)c2c(C)noc2C)O3)cc1	/	0	0
CO[C@@H]1CN(C)C(=O)c2ccc(NS(C)(=O)=O)cc2OC[C@H](C)N(C(=O)C2CCC2)C[C@H]1C	/	?	0
Cc1ccc(CNCCCSc2ncccn2)cc1	60*	-1	0
O=C(NNC(=S)NC(=O)c1ccco1)c1ccc(F)cc1	-4	0	6.2*
O=C(N[C@H]1CC[C@@H](CCNC(=O)C2CCOCC2)O[C@H]1CO)c1ccncc1	/	-1	0
C[C@@H]1CN([C@H](C)CO)C(=O)c2cc(C#CCN(C)C)cnc2O[C@@H]1CN(C)C(=O)Nc1cccc(F)c1	/	-4	0
O=S(=O)(c1cccs1)N1CCCCN2[C@H](CO)[C@H](c3ccc(C4=CCCCC4)cc3)[C@H]2C1	/	-1	-1
O=C(N/N=C/c1ccco1)c1ccccc1OCc1ccccc1Cl	1	/	0
SMILES	Vif imaging	F508del corr	FGF22 binding
C[C@H](CO)N1C[C@H](C)[C@H](CN(C)S(=O)(=O)c2cn(C)cn2)Oc2ccc(NC(=O)CCC(F)(F)F)cc2C1=O	/	-2	0
COc1ccc(S(=O)(=O)Nc2ccc3c(c2)C(=O)N([C@@H](C)CO)C[C@H](C)[C@H](CN(C)Cc2ccc(Cl)c(Cl)c2)OCCCC[C@@H](C)O3)cc1	/	8.0*	-1
COc1cc(OC)cc(C(=O)N2CC(=O)Nc3ccccc32)c1	-12	8.7*	0
CCOC(=O)C1(CCOc2ccccc2)CCN(Cc2nccn2CC)CC1	1	2	0
CNC[C@@H]1Oc2ccc(NC(=O)CCCN(C)C)cc2C(=O)N([C@@H](C)CO)C[C@@H]1C	/	-1	0
COc1ccc2c(c1)[nH]c1c(=O)n(/N=C/c3ccc(OC)c(CN4CCCC4)c3)cnc12	1	9.2*	0
CC(NC(=O)c1cc(S(=O)(=O)N2CCOCC2)ccc1F)c1ccc(-n2ccnc2)cc1 (configuration not stated)	2	11*	0
C[C@@H]1CN([C@H](C)CO)C(=O)c2cc(NS(=O)(=O)c3cccs3)ccc2O[C@@H]1CN(C)Cc1ccncc1	/	-1	0
Cc1cc2ccccc2nc1SCC(=O)NC1CCCCC1	-1	-2	0
CCCC(=O)N1CCC2(CC1)CN(C(=O)COC)[C@H](CO)c1c2c2ccc(OC)cc2n1C	/	1	0
C[C@@H]1CN([C@H](C)CO)C(=O)c2cc(-c3ccccc3F)cnc2O[C@H]1CN(C)C(=O)NC1CCCC1	/	1	0
COc1ccc(OC)c(N/C(N)=N/c2nc(C)cc(C)n2)c1	7	8.9*	0
CCCNC(=O)N[C@@H]1CC[C@H](CC(=O)NC2CCCCC2)O[C@@H]1CO	/	-1	0
C[C@@H]1CN([C@H](C)CO)C(=O)c2ccccc2-c2ccccc2CO[C@@H]1CN(C)C(=O)Nc1ccccc1C(F)(F)F	/	-1	0
O=C(O)C(Cc1ccccc1)n1cccc1 (configuration not stated)	5	/	/
COc1ccc(S(=O)(=O)Nc2cccc3ccc(O)cc23)cc1	?	14*	0
O=C(CC1Sc2ccccc2NC1=O)NNc1cccc(Cl)c1Cl (configuration not stated)	0	8.3*	0
CN1CCN(CC(=O)N2CCn3c4c(c5cc(C6CCCCC6)ccc53)CCCC42)CC1 (configuration not stated)	98*	/	/
COc1ccccc1NC(=S)N1CCC(c2nc3cc(C)c(C)cc3[nH]2)CC1	-2	-1	/
Cc1cc(NCc2ccccn2)n2ncc(-c3ccccc3)c2n1	0	8.5*	0
CC=Cc1ccc2n(c1=O)C[C@@H]1[C@@H](CO)[C@H](C(=O)Nc3ccccc3)N(CC3CC3)[C@H]21 (mixture of isomers)	/	0	0
COc1ccccc1-c1cnc2c(c1)C(=O)N([C@@H](C)CO)C[C@@H](C)[C@@H](CN(C)C(=O)CC1CC1)O2	/	1	0
CCn1c(SCC(N)=O)nc2cc(S(=O)(=O)N3CCOCC3)ccc21	5	0	0
COC(=O)C1C2OC(C(Br)C2Br)C1C(=O)OC (configuration not stated)	-5	-3	44*
CCCNC(=S)N1CCN(c2nc(C)nc3sc4c(c23)CCCC4)CC1	-4	3	43*
SMILES	Vif imaging	F508del corr	FGF22 binding
CCOc1ccc(NC(=O)/C(C#N)=C\c2ccc(N3CCCC3)c(C)c2)cc1	54*	1	0
CC1CCCC/C1=N\NC(=S)Nc1ccccc1 (configuration not stated)	66*	-2	0
CCc1cc(C(c2ccc(F)cc2)N2CCOCC2)c(NC(=O)c2ccccc2)s1 (configuration not stated)	-13	/	/
COCC(=O)Nc1ccc2c(c1)OC[C@@H](C)N(C(=O)C1CCCC1)C[C@H](C)[C@H](OC)CN(C)C2=O	/	3	/
Cc1ccc(S(=O)(=O)NCCCN(C)C)cc1	-1	/	/
CCCC#Cc1ccc([C@H]2[C@@H](CO)N(S(=O)(=O)c3cccc(F)c3)[C@H]2C#N)cc1	/	1	0
